# Experimental data from PubChem BioAssay (NCATS).
# This is one part of the list. Records with an inconclusive call do not appear. Values without a mark were called inactive. Active and inactive are the calls of the source. The call rests on the fitted dose curve; in most records, active means well fitted inhibition curve with a large enough effect; inconclusive means small, poorly fitted or top-dose-only effect; inactive means flat fitted curve, though single readings scatter.
# Tested on: NanoLuc luciferase (engineered Oplophorus gracilirostris luciferase)
# Assay: Biochemical NLuc saturation counterscreen for small molecule modulators of PMP22 gene expression - Nano-Glo assay (AID 1508638)
# Conditions: Secreted NLuc enzyme (filtered S16 cell medium), Nano-Glo luminescence; series mostly up to 57.5 µM; activity change, negative = inhibition: at the top concentration
# From the text: Assay Provider: Jim Inglese Ph.D. National Center for Advancing Translational Science, National Institutes of Health, Rockville, MD CMT is a heterogeneous group of neurological disorders that affect approximately 1 in 2,500 people. In particular, the most common form of CMT, CMT1A is genetically linked to the duplication of the PMP22 gene which leads to Schwann cell overexpression, thus manifesting itself as a typical case of dose-sensitive diseases. To identify small molecule compounds that can mediate the expression of PMP22 we developed a phenotypic assay screening strategy by utilizing genome editing techniques to construct Schwann cell lines containing novel reporter technology to monitor the transcriptional or translational regulation of PMP22. For high sensitivity we use a bioluminescent reporter system embedded in the 3' UTR of the PMP22 gene (S16(c9) Pmp22-F2sN) to identify compounds that inhibit gene expression. […] We can further discriminate the effect of all transcriptionally active molecules on PMP22 translation or stability with an assay that incorporates a short NLuc peptide (HiBiT) at the C-terminus of expressed PMP22 (S16(f8) PMP22-HiBiT) allowing alpha complementation and luminescence detection of membrane-associated PMP22 protein. These assays were screened against the NCATS Sytravon Library Collection. Miniaturization of these assays to 1536-well plate format for quantitative high throughput screening (qHTS) yielded rich data sets immediately from the qHTS assay (S16(c9) Pmp22-F2sN), when compared with data from a cell viability assay (Cell TiterGlo) to identify compounds that decreased the output signals through cellular toxicity to streamline the selection process of actives for subsequent characterization using the HiBiT assay (S16(f8) PMP22-HiBiT).
# Biochemical Promega Nano-Glo solution NLuc assay PROTOCOL TABLE (format as described by Inglese J, Shamu CE and Guy RK. 2007) SEQUENCE No. (e.g., 1, 2, 3, etc.); PARAMETER (e.g., Cells, Incubation, Reagent, etc.); VALUE and DESCRIPTION. 1. Reagent. Add 2 uL substrate per well into Greiner 1536-well white/solid bottom high base, medium binding plates. 2. Compounds. Library compounds and controls added at 23nL per well, transferred by Pin Tool. 3. Incubation. Incubate plates 5 min at ambient temperature. 4. Reagent. Add 2uL NLuc enzyme solution per well of Greiner 1536-well plates. 5. Incubation. Incubate plates at room temperature for 10 min., protect from light. 6. Detector. FLuc luminescence measured using CCD-based camera (Viewlux). NOTES (numbers refer to Sequence numbers above; values are from representative experiments) 1. Freshly prepared Nano-Glo Luciferase Assay System reagent per Promega instructions, product N1120, and filtered through […]. 4. Enzyme was obtained by filtering media of S16 cells expressing secreted NLuc (Inglese et al. 2014) grown to 80-90% confluency in DMEM High Glucose, No Phenol Red media + 10% heat inactivated FBS + 1% Pen/Strep supplemented media6. Luminescence Read (Fluc): Clear filter; Exposure = 10 sec, Gain = High, Speed = Slow, Binning = 2X 6. Luminescence Read (Nluc): Clear filter; Exposure = 1 sec, Gain = High, Speed = Slow, Binning = 2X REFERENCES: 1. Inglese J, Shamu CE and Guy RK, Reporting data from high throughput screening of small molecule libraries, Nature Chemical Biology, 2007, 3(8): 438-441. doi.org/10.1038/nchembio0807-438 2. Yasgar A, Shinn P, Jadhav A, Auld DS, Michael S, Zheng W, Austin CP, Inglese J and Simeonov A, Compound Management for Quantitative High-Throughput Screening. J. Assoc. Lab. Auto., 2008, 13: 79-89. doi: 10.1016/j.jala.2007.12.004 3. Inglese, J., Dranchak, P., Moran, J. J., Jang, S. W., Srinivasan, R., Santiago, Y., Zhang, L., Guha, R., Martinez, N., MacArthur, R., Cost, G. J., and Svaren, J. (2014) Genome editing-enabled HTS assays expand drug target pathways for Charcot-Marie-tooth disease, ACS Chem Biol 9, 2594-2602.
# On the % scale 0 is the no-effect control and ±100 the full control effect; potency means the concentration at half of the fitted maximal effect.
Structure (SMILES),"activity change, negative = inhibition [%]",Potency
COc1ccc(-c2onc(C)c2C)cc1S(=O)(=O)NCC1CCN(Cc2cccc(F)c2)CC1,-5.11,
Cc1cc(OCC(=O)NCC2(N(C)C)CCCCC2)cc(C)c1Cl,-4.49,
Cc1ccc(OCCSc2nc3ccc(NC(=O)COc4ccc(C)cc4)cc3s2)cc1,-1.84,
CC(=O)N1CCCc2cc(S(=O)(=O)N3CCCC(C(=O)N4CCN(c5cccc(Cl)c5)CC4)C3)ccc21 (stereo not given),-13,
Cc1ccc(C)n1-c1nnc(N2CCC(C(=O)NCc3ccccc3Cl)CC2)s1,-18.5,
CCOc1ccc(NC(=O)c2c(NC(=O)Cc3ccccc3)sc3c2CCC(C)C3)cc1 (stereo not given),-19.8,
CCC1=Nc2cc(C(=O)NCCCOC(C)C)ccc2Sc2ccc(C)cc21,-4.08,
CCc1ccc(C2CC(=O)c3c([nH]c(C(=O)OCc4ccc(C)cc4)c3C)C2)cc1 (stereo not given),-1.46,
Cc1ccc(NC(=O)c2nc(S(=O)(=O)Cc3cccc(C)c3)ncc2Cl)cc1,-7.03,
CCC1CCCCN1CCCNC(=O)c1cc2c(Cl)nc3ccccc3c2s1 (stereo not given),-0.443,
CCOC(=O)c1c(C)[nH]c(CCC(=O)NCCCN2CCN(c3cc(C)ccc3C)CC2)c1C,-14.1,
CCOC(=O)c1ccc(NC(=O)CSc2nc3c([nH]c4ccccc43)c(=O)n2C)cc1,-7.37,
Cc1nnc(SCC(=O)NCc2ccccc2Cl)c2nn(-c3ccccc3)c(C)c12,-19.2,
CC(C)(C)c1ccc(C(=O)NCC(c2ccco2)S(=O)(=O)c2ccc(F)cc2)cc1 (stereo not given),-10.4,
CCCCOc1ccc(CN2C(=O)C(=O)c3cc(Br)cc(C)c32)cc1OC,-8.72,
O=C(c1ccc2c(c1)N(Cc1ccc(F)cc1)C(=O)c1ccccc1S2(=O)=O)N1CCN(c2ccccn2)CC1,,3.43 µM (active)
Cc1cccc(Nc2cc(C)nc(-n3nc(C)cc3C)n2)c1,,6.11 µM (active)
O=C(c1ccc(C(F)(F)F)cc1)N1CCC(c2nc(-c3ccc(S(=O)(=O)N4CCCC4)cc3)no2)CC1,-5.18,
CCCn1c2ccccc2c2cnn(CC(=O)NCC3CCN(Cc4ccc(C)cc4)CC3)c(=O)c21,-5.62,
COc1ccccc1Nc1c2c(nc3ccc(NC(=O)/C=C/c4cc(OC)c(OC)c(OC)c4)cc13)CCCC2,,4.32 µM (active)
CCOC(=O)c1c(C)[nH]c(CCC(=O)NCCCN2CCN(c3cccc(Cl)c3)CC2)c1C,-7.06,
CCCS(=O)(=O)c1ncc(Cl)c(C(=O)Nc2scc(-c3ccccc3)c2C(=O)OCC)n1,-5.14,
CCOCCCNC(=O)c1c(NC(=O)c2nc(SC)ncc2Cl)sc2c1CCCC2,-16.4,
COc1ccc(CCNC(=O)c2cc(=O)c3c(C)cc(C)cc3o2)cc1OC,,0.343 µM (active)
Cc1ccc(CCNC(=O)C2CCN(c3nnc(-n4cccc4CNc4ccc(C)cc4)s3)CC2)cc1,-9.6,
